Reference: PubChem BioAssay AID463173 (ICCB-Longwood Screening Facility, Harvard Medical School, 2010)
The whole screen tested about 52,000 compounds, of which about 1,700 (3.3%) were called active. This is one part of a sample in which actives are shown more often than they occur. Unmarked numbers belong to inactive results. Cut-off read from the data, not from the text of the source: active = survival mostly below about 52% (no sharp cut-off); inactive = mostly above about 56%.

The compounds below were run on Wild type (assay: S. aureus survival, RN4220 and DeltatarO strains – OD600, teichoic acid synthesis inhibitors, primary screen (AID 463173)). Conditions: S. aureus RN4220 wild type/DeltatarO growth, OD600, 18 h, active compounds read low, screened at 18.75 µg/mL (by protocol).

| SMILES | survival |
| --- | --- |
| Cc1cc(Nc2ccccc2F)n2nc(-c3ccccc3)nc2n1 | 84% |
| O=C1CC(c2ccc(Br)cc2)c2c(ccc3ccccc23)N1 (configuration not stated) | 39% |
| CSc1nc2sc3c(c2c(=O)n1-c1ccccc1)CCC(C(C)(C)C)C3 (configuration not stated) | 12% (active) |
| CC1CCN(C(=O)Cn2c(SCC(=O)NC(C)(C)C)nc3ccccc32)CC1 | 102% |
| COC(=O)c1ccc(Cn2c(=O)cc(C)c3c(C)nn(C)c32)cc1 | 53% |
| CC(=O)c1c(C)oc2ccc(NS(=O)(=O)c3ccc(C(C)C)cc3)cc12 | 86% |
| CCCNS(=O)(=O)c1ccc(OCC(=O)NCc2ccccn2)cc1 | 122% |
| COc1ccc(NS(=O)(=O)c2ccc3nc(-c4ccccc4)[nH]c3c2)cc1 | 81% |
| O=C(CCSCc1cccc(Cl)c1)NCc1ccc(F)cc1Cl | 66% |
| CCOc1ccc(-n2c(=O)c3c(C)c(C(=O)N(C)C)sc3n(CC(=O)Nc3c(C)cc(C)cc3C)c2=O)cc1 | 68% |
| O=C(Nc1ccc2nc(SCC(=O)N3CCOCC3)sc2c1)c1ccc(F)cc1 | 92% |
| CCOc1ccc(NC(=O)c2cnn(-c3ccc(C)c(C)c3)c2C2CCN(C(=O)OC(C)(C)C)CC2)cc1 | 89% |
| CC(C)(C)c1ccc(Cn2c(Cc3ccccc3)nc3ccccc32)cc1 | -1% (active) |
| CCOc1ccc(CCNC(=O)C2CCN(Cc3nc(-c4ccccc4C)oc3C)CC2)cc1OCC | 81% |
| CCc1nn2c(=O)c(S(=O)(=O)Nc3ccc(Br)cc3F)c(C)nc2s1 | 61% |
| Cc1cc(=O)[nH]c(SCC(=O)N(c2ccccc2)c2ccccc2)n1 | 103% |
| CCCCCS(=O)(=O)c1oc(-c2cccs2)nc1S(=O)(=O)c1ccc(C)cc1 | 11% (active) |
| COc1ccc(-c2cc(C(F)(F)F)nc(NCCc3ccccc3)n2)cc1 | -2% (active) |
| COc1ccc(OCC(=O)OCc2cc(=O)n3nc(-c4cccs4)sc3n2)cc1 | 87% |
| Cc1nc2cc(NC(=O)Nc3ccccc3Cl)ccc2n1C | 109% |
| CCN(C(=O)c1ccc2c(c1)N(Cc1cccc(Cl)c1)C(=O)c1ccccc1S2=O)c1ccccc1 (configuration not stated) | 0% (active) |
| O=C(Nc1ccc(Cl)cc1)c1ccc2oc(=O)n(Cc3ccccc3)c2c1 | 63% |
| CCOc1cccc(C2c3c(-c4cc(C)ccc4O)n[nH]c3C(=O)N2Cc2ccco2)c1 (configuration not stated) | 27% |

| SMILES | survival |
| --- | --- |
| Cc1ccc(CNC(=O)c2ccccc2NC(=O)c2nsc3ccccc23)cc1 | 75% |
| Cc1cc(C)cc(OCC(=O)Nc2ccc(-c3nc4ccccc4s3)cc2)c1 | 88% |
| Fc1ccc(-c2ccc(NCc3ccccc3)nn2)cc1 | 119% |
| CCc1ccc(-n2nc(C)c3c(C(=O)Nc4ccc(Cl)cc4)cc(C)nc32)cc1 | 53% |
| O=C(NC1CC(=O)N(c2ccccc2)C1)c1ccc(S(=O)(=O)N2CCCC2)cc1 (configuration not stated) | 133% |
| Fc1ccc([C@@H]2Nc3ccccc3[C@@H]3C=CC[C@@H]32)cc1 | 88% |
| Cc1cccc(N2CCN(C(=O)c3cc(S(=O)(=O)N4CCC(C)CC4)cn3C)CC2)c1C | 49% |
| COc1cccc(C(=O)N(Cc2ccco2)c2ccccn2)c1 | 103% |
| CCOc1ccccc1NC(=O)c1c(NC(=O)COc2ccc(Cl)cc2)sc2c1CCCCC2 | 75% |
| Cc1cccc(C)c1Nc1c(-c2ccccn2)nc2c(C)cccn12 | 77% |
| O=C(Nc1nnc(S(=O)(=O)N2CCc3ccccc32)s1)c1cccc(Cl)c1 | 12% (active) |
| Cc1ccc(N2CC(NC(=O)CCc3ccccc3)CC2=O)cc1 (configuration not stated) | -3% (active) |
| COc1ccc(-c2noc(CN(C(=O)C(C)Oc3ccc(C)cc3)C(C)C)n2)cc1 (configuration not stated) | 77% |
| Oc1c(C(c2ccccc2)N2CCN(Cc3ccccc3)CC2)sc2nc(-c3ccco3)nn12 (configuration not stated) | 10% (active) |
| Cc1cccc(-c2nc(SCCCOc3ccccc3Cl)n3[nH]c(=O)cc3n2)c1 | 65% |
| O=C(CN1C(=O)C2(SCC(=O)N2c2ccccc2)c2ccccc21)NCc1ccccc1Cl (configuration not stated) | 97% |
| Cc1cc(C)c(NC(=O)c2cc(C)nc3c2c(C)nn3-c2cccc(F)c2)c(C)c1 | 83% |
| CCc1ccccc1Nc1ncnc2c1nc1n2CCCC1 | 71% |
| COC(=O)c1cc2oc(C)cc2n1Cc1cc(C)ccc1C | -2% (active) |
| Cc1ccccc1CSc1nc2ccsc2c(=O)n1CCC(C)C | 74% |
| COc1cccc(NC(=O)c2cc3c(=O)n(Cc4cccnc4)ccc3nc2C)c1 | 78% |
| COC(=O)c1cc2c(cc1NC(=O)c1cnn(-c3ccccc3)c1-n1cccc1)OCO2 | 80% |
| CC1CCc2c(sc3nnn(Cc4ccc(F)cc4)c(=O)c23)C1 (configuration not stated) | 1% (active) |

| SMILES | survival |
| --- | --- |
| COc1cccc(Cn2c(CNS(=O)(=O)c3ccc(F)c(Cl)c3)nc3cccnc32)c1 | 159% |
| Cc1cccc(NS(=O)(=O)c2ccc3nc(-c4ccccc4)[nH]c3c2)c1C | 129% |
| O=C(CCS(=O)(=O)c1cccs1)Nc1ccc(C(=O)Nc2ccccc2F)cc1 | 135% |
| Cc1ccccc1OCCCCn1c(CCNC(=O)C(C)(C)C)nc2ccccc21 | 65% |
| Cc1cc(C)n(-c2nc3cc(Cl)ccc3nc2Nc2ccc(C)c(F)c2)n1 | 86% |
| CC(C)(C)c1ccc(Oc2ccc(NC(=O)CCC(=O)OCC(=O)c3ccccc3)cc2)cc1 | 86% |
| CC(C)c1ccc2oc(-c3ccc(Cl)c(NC(=O)c4cccs4)c3)nc2c1 | 2% (active) |
| CCc1ccc(S(=O)(=O)Nc2cc3c(cc2C)n(C)c(=O)c(=O)n3C)cc1 | 57% |
| CCCCCCc1cc2cc(-c3nnc(-c4cccc(Cl)c4)o3)c(=O)oc2cc1O | 72% |
| CCCCCCn1c(/C=C/c2ccccc2)nc2ccccc21 | 0% (active) |
| O=C(CCc1ccccc1)NC1CC(=O)N(c2ccccc2)C1 (configuration not stated) | 78% |
| CC1CCN(C(=O)c2cccc(Cl)c2)CC1 | 112% |
| CCN1CCOC(=O)C1CC(=O)Nc1ccc(Br)cc1 (configuration not stated) | 38% |
| CCOC(=O)N1CCC2(CC1)OC(=O)C(C)=C2C(=O)NCc1cccc(OC)c1 | 131% |
| CCc1nc2ccccc2n1CC(C)C(=O)O (configuration not stated) | 108% |
| CC1(C)CC(=O)c2cc(C(=O)Nc3ccc(Cl)cc3)c(=O)[nH]c2C1 | 71% |
| C=CCc1cccc2cc(-c3nc4ccc(C)cc4[nH]3)c(=O)oc12 | -3% (active) |
| CC1(C)Cc2nc3sc4c(N5CCOCC5)ncnc4c3cc2CO1 | 97% |
| CCc1ccccc1NC(=O)COC(=O)c1cn(CC)c2nc(C)ccc2c1=O | 83% |
| CC1=C(C(=O)NCc2cccc(F)c2)C2(CCCCC2)OC1=O | 10% (active) |
| CC(=O)N1CCc2cc(CNC(=O)Nc3ccc(Br)c(C)c3)ccc21 | 85% |
| O=C(Cn1cnc2nc3c(cc2c1=O)CCCC3)N1CCN(c2ccccc2)CC1 | 69% |
| Cc1ccccc1-c1nc(CN2CCC(C(=O)NCc3ccccc3Cl)CC2)c(C)o1 | 85% |

| SMILES | survival |
| --- | --- |
| COc1ccc(Cl)c2sc(NC(=O)c3ccc(S(=O)(=O)N4CCCC4)cc3)nc12 | 73% |
| CC(=O)c1ccc(NC(=O)COCc2cc(-c3ccco3)on2)cc1 | 129% |
| Cc1ccc(CNS(=O)(=O)c2cc(Br)cc3c2N(C(=O)C2CC2)CC3)cc1 | 66% |
| COc1ccccc1-c1c(C)nn2c(N3CCN(c4ccc(F)cc4)CC3)cc(C)nc12 | 88% |
| CCc1ccccc1NC(=O)c1noc2c1CC(C(C)(C)C)CC2 (configuration not stated) | -11% (active) |
| COc1cc(NC(=O)CC(C)S(=O)(=O)c2ccc3c(c2)CCN3C(C)=O)cc(OC)c1OC (configuration not stated) | 76% |
| COC(=O)CSc1ncc2c(n1)-c1ccccc1N(Cc1cccc(F)c1)S2(=O)=O | 70% |
| CCc1ccc(NC(=O)CCn2cnc3ccccc3c2=O)cc1 | 72% |
| Cc1ccccc1CN1c2ccccc2-c2nc(SCC(=O)NCc3ccccc3)ncc2S1(=O)=O | -3% (active) |
| CCc1ccc(NC(=O)c2cnc3sc(N4CCCC4)nn3c2=O)cc1 | 85% |
| COc1cc2nc(NC(=O)c3ccc(S(=O)(=O)N4CCOCC4)cc3)sc2cc1OC | 79% |
| CC(Sc1nnc(-c2ccccc2)n1N)C(=O)O (configuration not stated) | 109% |
| COc1ccc(OC)c(NC(=O)C2=C(C)C(=O)OC23CCCCCC3)c1 | 129% |
| O=C1C2C3C=CC(C3)C2C(=O)N1c1ccc2c(c1)OCO2 (configuration not stated) | 94% |
| Cc1ccc(-c2nc3ccc(Cl)cn3c2Nc2ccccc2C)s1 | 94% |
| Cc1cc(Br)ccc1NC(=O)CSc1c2c(nc3ccccc13)CCC2 | 75% |
| Cc1nc2c(C(=O)NCCc3ccccc3)c[nH]n2c(=O)c1Cc1ccccc1F | -15% (active) |
| Cc1ccc(C(=O)NCCSc2c(C)[nH]c3ccccc23)cc1C | 19% (active) |
| Cc1ccc(C(=O)N2CC3(C)CC2CC(C)(C)C3)cc1 (configuration not stated) | 110% |
| O=C(CSc1nc2c([nH]c3ccccc32)c(=O)n1-c1ccccc1)Nc1ccc2c(c1)OCCO2 | 87% |
| CN1C(C(=O)NC(C)(C)C)=CC(c2ccc3c(c2)OCO3)=NS1(=O)=O | 84% |
| COc1ccccc1NC(=O)C(Cc1ccccc1)NS(=O)(=O)c1ccc2c(c1)CCN2C(C)=O (configuration not stated) | 80% |
| CCCn1c2ccccc2c2cnn(CC(=O)NCC3CCN(Cc4ccc(F)cc4)CC3)c(=O)c21 | 74% |
